Assay outcomes (PubChem)
D1 ag – human D1 receptor agonism; HEK293 T-REx D1 cells, calcium flux, agonist mode; activation, % at 2 µM; hit rate 1% among 360,000; AID 504660; in the data active = activation above about 30%; note: 0% is about no effect
Target sequence (P21728 whole entry, looked up): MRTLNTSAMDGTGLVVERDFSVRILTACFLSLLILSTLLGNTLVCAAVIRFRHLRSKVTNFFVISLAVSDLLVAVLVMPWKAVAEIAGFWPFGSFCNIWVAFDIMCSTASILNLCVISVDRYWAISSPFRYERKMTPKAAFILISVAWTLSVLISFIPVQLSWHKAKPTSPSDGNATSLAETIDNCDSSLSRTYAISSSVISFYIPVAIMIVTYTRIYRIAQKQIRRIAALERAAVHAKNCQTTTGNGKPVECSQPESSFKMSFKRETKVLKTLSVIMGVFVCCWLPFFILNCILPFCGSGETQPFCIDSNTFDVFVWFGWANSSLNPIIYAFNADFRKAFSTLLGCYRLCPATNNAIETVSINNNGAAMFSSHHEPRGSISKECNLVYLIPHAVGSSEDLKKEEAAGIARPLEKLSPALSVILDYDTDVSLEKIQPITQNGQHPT
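Agonism was scored from calcium flux recorded over 180 s (1 read/s) after pintool compound addition, following a 10-cycle baseline. Cells were inducible force-coupled HEK293 TREx D1, plated overnight at 30 C and loaded with no-wash calcium dye.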
DRD3 agonist – D3 dopamine receptor (human) agonism. P35462. D3R DiscoveRx beta-arrestin cells, luminescence, 90 min. max activation, %. hit rate 0.58% among 410,000. AID 652048; in the data active = max activation above about 30%; note: 0% is about no effect
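Agonist-mode cell screen: cells plated at 1500/well and incubated overnight at 37 °C, then exposed to library compounds for 90 min at 37 °C. Detection reagent was added for 30–60 min at room temperature, and luminescence was read.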
D3 antag – D3 dopamine receptor (human) antagonism; P35462; max response, negative = inhibition, %; hit rate 2.5% among 360,000; D3R cells, DiscoveRx beta-arrestin luminescence, antagonist mode; stronger effect = lower value; in the data active = max response below about -50%; inconclusive = no clear call, values can overlap the other calls; note: % is set by controls: 0 for no effect and ±100 for the full control effect
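Cells expressing the human receptor were seeded at 1500 cells/well, incubated overnight at 37 degrees C in 5% CO2, then exposed to library compounds with dopamine controls for 90 minutes at 37 degrees C before luminescent detection.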
D1 antag – blocks dopamine activation of the human D1 receptor | P21728 | HEK293 TREx D1 cells, calcium flux, dopamine EC80; stronger effect = lower value | hit rate 3.2% among 360,000 | activity change, negative = inhibition, % at 10 µM; in the data active = activity change below about -30%; note: % is set by controls: 0 for no effect and ±100 for the full control effect
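Inducible Hek293 Trex D1 cells (tetracycline, overnight, 30 C). Calcium dye 30–90 min RT. Antagonist mode: EC80 dopamine added after 180 s compound read.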
D1 PAM – human D1 dopamine receptor positive modulation; potentiation, % at 10 µM; P21728; HEK293 TREx D1 cells, calcium flux, dopamine EC20 potentiation; hit rate 0.036% among 360,000; in the data active = potentiation above about 30%; note: 0% is about no effect
The depositor's hits bear a star; ? = inconclusive; / = not tested or not shown; ! = not confirmed by another sample. Compounds with a hit are over-represented: about 6.1% of the library has one in this group of screens.

SMILES | D1 ag | DRD3 agonist | D3 antag | D1 antag | D1 PAM
O=C(c1ccc2c(c1)N(Cc1ccc(Cl)cc1)C(=O)c1ccccc1S2(=O)=O)N1CCCCCC1 | 2 | 2 | / | 23 | -3
Cc1ccc2nc(Cl)c3nnnn3c2c1 | -1 | -6 | -109* | -6 | 8
O=c1cc(-c2ccccc2)nc2nc(SCc3ccccc3)[nH]n12 | 1 | -4 | ? | -32* | -7
CCOC(=O)N1CCC(NC(=O)c2cnn(-c3ccc(C)cc3)c2C2CCN(C(=O)OC(C)(C)C)CC2)CC1 | 1 | 10 | / | -2 | 1
CCOC(=O)c1c(CN2CCCCC2)n(C)c2cc(Br)c(O)cc12 | 3 | -59 | -87* | -9 | -1
O=C(NCC1(N2CCCCC2)CCCCC1)c1cccc(S(=O)(=O)Nc2ccc(F)cc2)c1 | 5 | 1 | -17 | -38* | -4
O=C(NCc1ccco1)c1cccc2c1C(=O)N(C1CCCCC1)C2 | 1 | -3 | -7 | 16 | 1
CCCCN1CC(c2nc3ccccc3n2CCCCOc2ccc(C)c(C)c2)CC1=O (stereo unspecified) | 2 | -10 | / | 0 | -2
NC1=NC(=Nc2ccc(S(=O)(=O)N3CCOCC3)cc2)c2ccccc21 | 4 | -1 | 10 | -33* | -3
CC(C)c1ccc(/C=C(\c2nc3ccccc3[nH]2)S(=O)(=O)c2ccccc2)cc1 | 3 | -11 | -73* | -13 | -5
Cc1c(-c2nsc(NC(=O)c3cccs3)n2)nnn1-c1ccc(Br)cc1 | 12 | -20 | / | -11 | -1
COc1cccc(C=NNC(=O)CCCC(=O)NN=Cc2cccc(OC)c2)c1 | / | 10 | 20 | / | /
COc1ccccc1N(C(=O)Cn1nnc(-c2ccc(C)o2)n1)C(C(=O)NC1CCCC1)c1ccncc1 (stereo unspecified) | 4 | -18 | -53* | 3 | 1
CCC(=O)N1CCCc2cc(S(=O)(=O)Nc3ccc(C)c(C)c3)ccc21 | 4 | -3 | / | -14 | 2
CCOc1ccc(CNC(=O)CCC(=O)N2CC(C)Sc3ccccc32)cc1 (stereo unspecified) | 0 | 8 | / | 1 | -1
CC(NC(=O)Nc1nnc(C(F)(F)F)s1)(C(F)(F)F)C(F)(F)F | 41* | 2 | -23 | -29 | -8
COCCCNCCCOc1ccc(C)cc1Br | 9 | -20 | -73* | -1 | -4
CCOC(=O)c1cc(OC(=O)c2cccc(C)c2)n(-c2ccccc2)n1 | 2 | 3 | / | -3 | -1
Cc1ccc(NC(=O)CSc2nccn2C2CCCC2)cc1 | 2 | 11 | / | 1 | -2
COc1cc(-c2nc3cnccn3c2Nc2ccc(C(C)C)cc2)ccc1O | 34*! | 20 | 50 | -7 | -1
O=C(Nc1ccc(S(=O)(=O)N2CCOCC2)cc1)c1ccc(S(=O)(=O)N2CCOCC2)cc1 | 2 | -7 | -2 | 2 | 0
Cc1ccc(NC(=S)NCC2CCN(C(C)c3ccccc3)C2)cc1C (stereo unspecified) | 10 | -17 | -25 | -63* | -6
Cc1ccc(Nc2nnc(-c3ccc(C)c(S(=O)(=O)N4CCOCC4)c3)c3ccccc23)c(C)c1 | -1 | 2 | / | -45* | -3
CC1=NN(c2cccc([N+](=O)[O-])c2)C(=O)C1 | 43* | 6 | 13 | -10 | -2
CCC(c1nnnn1-c1ccc(OC)cc1)N1CCN(C/C=C/c2ccccc2)CC1 (stereo unspecified) | / | -4 | -57* | / | /
SMILES | D1 ag | DRD3 agonist | D3 antag | D1 antag | D1 PAM
O=C(Cc1ccc(Cl)cc1)Nc1cccc(S(=O)(=O)Nc2ccccc2F)c1 | 7 | 0 | 4 | -8 | -6
O=S(=O)(C/C(=C/CO)S(=O)(=O)c1ccccc1)c1ccccc1 | 3 | -34 | -59* | 11 | -2
COc1ccc(C2C(=O)N(C3CCCCC3)CC(=O)N2CCc2ccc(OC)c(OC)c2)cc1 (stereo unspecified) | -4 | -24 | / | -4 | 1
Cc1cc(C)n(CCCN2CCC(C(=O)Nc3cccc(-c4cccc(F)c4)c3)CC2)n1 | 34* | -29 | -20 | -58* | -8
S=C(NCCN(C1CCCCC1)C1CCCC1)Nc1cccc(Cl)c1 | 31* | -38 | -102* | 11 | -4
C=CCSC1=N/C(=C/c2ccsc2)C(=O)N1c1ccccc1 | 7 | 0 | 14 | -58* | -13
O=C(CSc1ncccc1C(=O)Oc1ccccc1Cl)Nc1ccccc1Cl | 21 | 2 | / | -10 | 1
S=c1[nH]nc(-c2cccs2)n1/N=C/c1cn(-c2ccccc2)nc1-c1cccs1 | 1 | 30* | 14 | 3 | 2
Cc1cc(O)c2c(c1)O[C@@]1(C)CC[C@H]3C(C)(C)CCCC34CO[C@@H]2[C@H]41 (stereo partly specified) | / | 5 | / | / | /
CCCCNCCOc1ccccc1-c1ccccc1 | 17 | -25 | -99* | -20 | -17
CCOc1ccccc1N(CC(=O)OC)S(C)(=O)=O | 2 | 5 | -107* | -3 | 3
COc1ccc(OC)c(NC(=O)c2ccc3c(SCC(=O)O)c4c(nc3c2)CCCC4)c1 | 0 | 6 | / | -5 | 0
Cc1ccccc1CNC(=O)C(=O)NCC(c1cccs1)S(=O)(=O)c1ccc(Cl)cc1 (stereo unspecified) | 7 | 1 | / | / | 1
Cc1cc(C(=O)N2CCN(C(c3ccccc3)c3ccccc3)CC2)no1 | 5 | -17 | -13 | -12 | 3
O=C(CNS(=O)(=O)c1ccc(F)cc1)Nc1ccc(C(F)(F)F)cc1 | 10 | 5 | 11 | -17 | -6
O=C(NC1CCCCC1)N(Cc1nc2ccccc2c(=O)[nH]1)C1CCCC1 | 0 | -11 | -22 | -64* | 5
CC(C)C[C@H](NC(=O)c1nc[nH]c1C(=O)NCc1ccccc1)C(=O)OCc1ccccc1 | 11 | -4 | -53* | 3 | -3
COc1ccccc1OCCCSc1nc(-c2ccc(C(C)(C)C)cc2)nc2cc(=O)[nH]n12 | 1 | 31* | / | 13 | 4
NC(=O)c1ccc(NCC2COc3ccccc3O2)c([N+](=O)[O-])c1 (stereo unspecified) | 8 | -3 | 11 | -37* | -9
COc1ccc(C(=O)c2c(-c3ccc(OC)cc3)oc3ccccc23)cc1 | 6 | -21 | -63* | / | -7
COc1ccc(-c2csc(N(CCCN(C)C)C(=O)c3ccccc3F)n2)cc1 | 14 | -19 | ? | -17 | -16
OC(CNCc1ccncc1)c1ccccc1 (stereo unspecified) | 6 | -12 | -18 | -2 | -2
O=C(N/N=C/c1ccc(O)cc1)c1csc2ccccc12 | 1 | -2 | -11 | -57* | -2
COc1ccc(NC(=O)c2c(NCc3cccs3)sc3c2CCCCC3)cc1 | 3 | -21 | / | -6 | 1
O=Cc1ccccc1-n1cccn1 | 2 | 5 | 4 | -33* | -1
O=c1[nH]c2cc([N+](=O)[O-])c(NCCO)c([N+](=O)[O-])c2[nH]1 | 0 | -18 | -59* | 14 | 1
O=C(C[n+]1ccc(C(=O)c2ccccc2)cc1)Nc1ccc(C(F)(F)F)cc1 | 2 | -13 | -11 | -43* | -3
Cc1onc(-c2ccccc2)c1C(=O)Nc1sc2c(c1C#N)CCC(C)C2 (stereo unspecified) | 5 | 32* | 15 | 4 | 5
CCOc1ccc(N(CC)S(=O)(=O)N2CCCC(C(=O)Nc3cc(Cl)ccc3C)C2)cc1 (stereo unspecified) | 5 | -3 | / | 8 | 2
O=C(C1=C[C@@H](c2ccc(Br)cc2)C[C@@H](OCc2ccc(CO)cc2)O1)N1CCN(Cc2ccc3c(c2)OCO3)CC1 | 6 | -13 | -63* | 15 | 1
